The list is not random: actives were taken first. Their share in the collection is about 1.5%.
BLM inh: qHTS Assay for Inhibitors of Bloom's syndrome helicase (BLM); RecQ-like DNA helicase BLM (Homo sapiens), P54132; recombinant BLM DNA unwinding, fluorescence dequenching; Potency, µM (titrated, usually from 56.1 µM), hits mostly inhibitors; 350,000 compounds, 0.2% hits; note: nearly all actives have a fitted effect of over 35% in size
FEN1 inh: qHTS Assay for the Inhibitors of Human Flap endonuclease 1 (FEN1); 390,000 compounds, 0.35% hits; Potency, µM (titrated, usually from 114 µM), most hits filed as inhibitors; Recombinant FEN1 flap cleavage, fluorescence, 15 min; note: nearly all actives have a fitted effect of over 65% in size
Target sequence (P39748 whole entry, looked up): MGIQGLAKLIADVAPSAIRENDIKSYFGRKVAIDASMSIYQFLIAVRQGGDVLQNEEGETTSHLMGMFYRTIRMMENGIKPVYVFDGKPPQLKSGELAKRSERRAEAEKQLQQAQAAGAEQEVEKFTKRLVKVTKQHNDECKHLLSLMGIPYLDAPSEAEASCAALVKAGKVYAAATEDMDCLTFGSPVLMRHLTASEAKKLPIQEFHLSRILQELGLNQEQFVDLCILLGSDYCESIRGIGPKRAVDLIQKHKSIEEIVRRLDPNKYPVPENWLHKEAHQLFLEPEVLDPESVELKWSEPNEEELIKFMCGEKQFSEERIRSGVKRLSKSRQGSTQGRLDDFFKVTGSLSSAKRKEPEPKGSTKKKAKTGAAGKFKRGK
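Reaction started by adding substrate (50 nM final) to 10 nM enzyme after 15 min room-temperature compound preincubation. Reads at 0 and 15 min, with data normalized and fitted to a four-parameter Hill equation.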
RECQ1 inh: qHTS Assay for Inhibitors of RecQ-Like Dna Helicase 1 (RECQ1); Potency, µM (titrated, usually from 57.3 µM), most hits filed as inhibitors; AID 2549, 2010; 240,000 compounds, 0.54% hits; ATP-dependent DNA helicase Q1 (Homo sapiens), P46063; RECQ1 DNA unwinding, red fluorescence kinetic read; note: nearly all actives have a fitted effect of over 30% in size
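RECQ1T1 50 nM; forked duplex (20 bp + 30-nt ss tails) 200 nM, ATP 2 mM final; pH 8.0, 2 mM MgCl2, 2.5 ug/ml poly(dI-dC); 15 min compound preincubation; discontinuous kinetic read over 2 h at RT.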
APE1 inh: qHTS Assay for Inhibitors of the Human Apurinic/apyrimidinic Endonuclease 1 (APE1). recombinant APE1, TAMRA/BHQ-2 abasic DNA cleavage fluorescence. 350,000 compounds, 0.35% hits. DNA repair nuclease/redox regulator APEX1 (Homo sapiens), P27695. Potency, µM (doses to about 65.8 µM), usual class: inhibitors; note: nearly all actives have a fitted effect of over 55% in size
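Endonuclease cleavage of a quenched abasic-site DNA duplex (50 nM) by APE1 (0.75 nM) was tracked by TAMRA dequenching. Compounds were preincubated with enzyme 15 min at room temperature; data normalized to buffer-only and DMSO wells plus NSC13755 control.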
PI5P4Ka inh: qHTS for Inhibitors of phosphatidylinositol 5-phosphate 4-kinase (PI5P4K); Phosphatidylinositol 5-phosphate 4-kinase type-2 alpha (Homo sapiens), P48426; PI5P4Kalpha enzyme, ADP-Glo luminescence, 60 min; hits give low values; max response, %; 330,000 compounds, 1.2% hits; active = max response of -50% or lower; inconclusive = between -30% and -50%; inactive = -30% or higher; note: value at the top dose of about 77 µM
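Reactions run in 0.038 M HEPES pH 7.4, 0.28 mM EGTA, 0.1% CHAPS and 5% DMSO, with PI5P4Kalpha, substrate, compound and 5 microM ATP final, one hour at room temperature. Readout is ADP-Glo luminescence.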
GCN5L2 inh: qHTS Assay for Inhibitors of GCN5L2; GCN5L2 HAT assay, ThioGlo1 CoA-SH fluorescence; 390,000 compounds, 0.21% hits; Potency, µM (titrated, usually from 58.9 µM), most hits filed as inhibitors; Histone acetyltransferase KAT2A (Homo sapiens), Q92830; AID 504327, 2011
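qHTS, 1536-well. 20nM enzyme, pH 7.5 HEPES/EDTA/Tween-20 buffer; 15 min compound preinc., RT. Start: 75uM H3(1-25), 70uM AcCoA, 50uM ThioGlo1. Read Ex340/Em540 at t=0 (autofluorescence flag) and t=20 min.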
Hits are given with their value; i = inactive; ? = inconclusive; nt = no result shown; ! = repeats disagree; [ ] = remark or other dose. Unless noted, calls come from the whole dose curve; as a rule, active = well fitted curve in the direction sought with a large enough effect; inconclusive = small, poorly fitted or top-dose-only effect, or another doubt; inactive = no such curve, though single readings can be large; an effect the other way counts as inactive or inconclusive.

SMILES	BLM inh	FEN1 inh	RECQ1 inh	APE1 inh	PI5P4Ka inh	GCN5L2 inh
C=CCn1c(NC(=O)c2ccccc2Cl)c(C#N)c2nc3ccccc3nc21	1µM	?	?	i	nt	i
O=C(NN1C(=O)/C(=C/c2ccc(O)cc2)SC1=S)c1ccccc1O	i	i	nt	i	?	i
CCCCCCCCCCCCCCCC[n+]1cccc2ccccc21	i	79µM	i	i	-59	i
COc1cc(/C=N/n2c(=S)[nH]nc(C)c2=O)cc([N+](=O)[O-])c1O	i	i	i	i	-57	i
NC(=O)c1cc2ccc(O)cc2oc1=Nc1ccccc1	i	i	i	i	-72.2	i
Cc1ccc(-n2nc3c(N4CCCC(C(=O)NCc5ccccc5C)C4)nnc(C)c3c2C)cc1 (stereo not drawn)	i	i	nt	nt	nt	i
CC12C=C(/C=C/C=C/c3ccco3)C(C)(C1)C(/C=C/c1ccco1)CC2=O (stereo not drawn)	i[12.4 µM]	nt	1.41µM	?	nt	nt
COc1cc(/C=C2\C(=N)N3N=C(S(C)(=O)=O)SC3=NC2=O)ccc1OS(=O)(=O)c1ccc(C)cc1	i	i	nt	i	-80	i
CC1=C(/C=C/C(C)=C/C=C/C(C)=C/C(=O)O)C(C)(C)CCC1O (stereo not drawn)	nt	nt	i	i	nt	i
CC[C@]12c3[nH]c4cc(CCC(=O)N(C)C)ccc4c3CCN1C(=O)[C@@H](CC(=O)NCCCOC)C[C@@H]2C(=O)N1CCN(C(=O)C2CC2)CC1	nt	i	nt	21µM	?	i
O=C(Nn1c(-c2ccc(Br)cc2)nc2ccccc2c1=O)c1cccnc1	i	i	i	i	-56	i
O=C(COc1ccccc1F)NNC(=O)c1cccc(-n2cccc2)c1	i	i	nt	i	i	i
CCc1ccc(S(=O)(=O)/N=C2\C=C(Nc3ccc(O)cc3)C(=O)c3ccccc32)cc1	i	i	nt	i	?	i
COc1ccc(/C=C/C(=O)CC(=O)/C=C/c2cccc(O)c2OC)cc1O	i	nt	i	?	nt	i
CCCN1CNc2c(c(=O)[nH]c(=S)n2CCc2cccc(OC)c2OC)C1	nt	i	nt	nt	nt	nt
CCc1nn2c(=O)cc(COc3ccc(/C=C4\C(=N)N5N=C(C)SC5=NC4=O)cc3)nc2s1	13µM	?	?	?	-72	?
CCN(CC)CCN(C)c1ccc(/C=C/c2ccnc3ccccc23)cc1	nt	i	nt	nt	nt	nt
Cc1cccc(NC(=O)c2ccc(CNS(=O)(=O)c3ccc4c(c3)C(C)(C)C(=O)N4C)cc2)c1	i	i	nt	nt	nt	i
CCOC(=O)C1C(c2ccc3c(c2)OCO3)NC(=O)NC1(O)C(F)(F)F (stereo not drawn)	i	i	i	i	-53.0	i
Cc1ccc(N/N=C/c2c(C)c(C#N)c(=O)n(C)c2O)cc1C	i	?	i	i	-54	i
CCC(C)/C=C/C1=CC2=C(Cl)C(=O)C3(C)OC(=O)C(C(=O)C(C)C(C)O)C3C2=CO1 (stereo not drawn)	i	i	i	10µM	?	i
O=C(N/N=C/c1cc(O)ccc1Br)c1cccnc1	i	i	nt	i	i	i
N#CC1=C2SCN(Cc3ccco3)CN2C(=O)CC1c1c(F)cccc1Cl (stereo not drawn)	i	?	i	i	-50.3	i
COc1ccc(/C=C/C(=O)NC(=S)Nc2ccc(S(=O)(=O)Nc3cc(OC)ncn3)cc2)cc1	i	i	i	i	i	i
Nc1ccc(Cc2ccc(C=O)cc2)cc1	nt	i	nt	nt	nt	nt
COc1ccc(C=NNc2ccc(S(=O)(=O)Nc3ccccc3C(=O)O)cc2[N+](=O)[O-])c(OC)c1	nt	22µM	nt	?	-70	?
Cc1cc(C=O)cc(C)c1[N+](=O)[O-]	nt	i	nt	nt	nt	nt
Brc1cccc[n+]1CCCCCC[n+]1ccccc1Br	nt	79.4µM	nt	nt	nt	nt
CCCCCNc1oc(-c2cccc3ccccc23)nc1C#N	nt	nt	nt	i	nt	nt
CC(=O)c1ccc(-c2cnc3c(NC=O)cc(-c4cnn(C)c4)cn23)cc1	nt	nt	nt	nt	-57	nt

Screening results deposited in PubChem BioAssay by National Center for Advancing Translational Sciences (NCATS).
